# Where “and” joins values, the source holds several entries; their conditions need not be identical. Identical values can stand only once. Inconclusive results are not listed. Entries that show only a call come without a potency. More than one record can exist for a structure, and the calls need not agree. Calls of active or inactive are those of the source. Calls come from the whole dose curve; as a rule, active = well fitted cell-killing curve with a large enough effect in the repeat runs; inconclusive = weak or mixed curves, or effect the other way; inactive = flat fitted curve, though single readings scatter.
# Experiment: Human pregnane X receptor (PXR) small molecule agonists, qHTS cell viability counter screen (AID 1346977); note: nearly all actives have a fitted effect of over 50% in size
# Conditions: PXR-Luc HepG2 viability, CellTiter-Fluor, 24 h; series mostly up to 92.4 µM; activity change, negative = cytotoxicity: at the top concentration
# Source text: U.S. Tox21 Program National Center for Advancing Translational Sciences [NCATS] NIH Chemical Genomics Center [NCGC] U.S. Environmental Protection Agency [EPA] National Institutes of Environmental Health Sciences [NIEHS] National Toxicology Program [NTP] U.S. Food and Drug Administration [FDA] Tox21 Assay Overview: The human pregnane X receptor (hPXR) regulates the expression of several drug metabolizing enzymes and induction of these proteins is a major mechanism for developing drug resistance in cancer. One such key enzyme catalyzing the drug metabolism is cytochrome P450 3A4 (CYP3A4). Changes in CYP3A4 expression affect drug metabolism, thereby reducing the therapeutic efficacy and altering toxicological response to a drug and which finally causes adverse drug interaction. To screen Tox21 libraries for compounds that activate hPXR-mediated CYP3A4 gene expression, PXR-Luc HepG2 cells were used. Also cytotoxicity of the compounds was tested in parallel by measuring the cell viability using CellTiter-Fluor assay system in the same wells.
# Tox21 Assay Protocol Summary: PXR-Luc HepG2 cells were dispensed at 2,000 per well in 5uL of assay medium containing 5% charcoal-stripped FBS into white solid bottom 1536-well plates (Corning Life Sciences, Corning, NY) using a Multidrop Combi (Thermo Scientific, Waltham, MA) dispenser. The assay plates were incubated at 37 C and 5% CO2 for 5hr, and then 23nL of compounds dissolved in DMSO and positive control were transferred using a Pintool station (Wako, San Diego, CA). The assay plates were incubated at 37C and 5% CO2 for 24hr. For cytotoxicity read, after 23hr incubation at 37C, 1uL CellTiter-Fluor reagent (Promega Corporation, Madison, WI) was added to each well of the assay plates using Flying Reagent Dispenser (FRD, Aurora Discovery, San Diego, CA). After 1hr incubation at 37C and 5% CO2, the fluorescence signal was quantified using a ViewLux plate reader (PerkinElmer, Shelton, CT).
# Potency is the fitted concentration of half-maximal effect.
SMILES,Potency,"activity change, negative = cytotoxicity"
O=C1CCCCCN1,7.08 µM (active) and inactive,–
Cc1cccc2ccccc12,inactive,–
COc1cc2c(c(OC)c1OC)-c1ccc(OC)c(=O)cc1[C@@H](NC(C)=O)CC2,inactive,–
CC1=NN(c2ccccc2)C(=O)C1,inactive,–
Cc1cccc(Nc2cc(Cl)nc(SCC(=O)O)n2)c1C,inactive,–
COc1ccccc1NC(=O)CC(C)=O,inactive,–
COc1ccc(C(=O)c2ccccc2)c(O)c1,inactive,–
CCCCCCCC(=O)OCC(O)CO (stereo not given),inactive,–
CC1=C(/C=C/C(C)=C/C=C/C(C)=C/C(=O)O)C(C)(C)CCC1,inactive,–
NC(=O)c1ccc([N+](=O)[O-])cc1Cl,inactive,–
O=c1c(-c2ccc(O)cc2)coc2cc(O)cc(O)c12,inactive,–
CCn1cc(C(=O)O)c(=O)c2ccc(C)nc21,inactive,–
OC[C@@H](O)[C@@H](O)[C@H](O)[C@H](O)CO,inactive,–
C/C=C/c1ccc(O)c(OC)c1,inactive,–
O=C(OCc1ccccc1)c1ccccc1,inactive,–
C=C(C)OC(C)=O,inactive,–
CCCCOCCOCCSC#N,inactive,–
Nc1cccc(N)c1,inactive,–
COc1ccccc1O,inactive,–
N[C@@H](Cc1c[nH]c2ccccc12)C(=O)O,inactive,–

SMILES,Potency,"activity change, negative = cytotoxicity"
CC1(C)O[C@@H]2[C@@H](CO[C@@]3(COS(N)(=O)=O)OC(C)(C)O[C@@H]23)O1,inactive,–
Cn1cnc2c1c(=O)[nH]c(=O)n2C,inactive,–
Cc1cccc(C)c1O,inactive,–
CN(C)Cc1cc(CN(C)C)c(O)c(CN(C)C)c1,inactive,–
CCCCNC(=O)NS(=O)(=O)c1ccc(N)cc1,inactive,–
C[C@]12CC[C@@H]3c4ccc(O)cc4C[C@@H](CCCCCCCCCS(=O)CCCC(F)(F)C(F)(F)F)[C@H]3[C@@H]1CC[C@@H]2O (stereo not given in full),inactive,–
CO[C@H]1C=CO[C@@]2(C)Oc3c(C)c(O)c4c(O)c(c(/C=N/N5CCN(C)CC5)c(O)c4c3C2=O)NC(=O)/C(C)=C\C=C[C@H](C)[C@H](O)[C@@H](C)[C@@H](O)[C@@H](C)[C@H](OC(C)=O)[C@@H]1C,35.5 µM (active) and 19.6 µM (active) and 23.7 µM (active),–
Cc1c(N(C)C)c(=O)n(-c2ccccc2)n1C,inactive,–
COC1=CC(=O)C[C@@H](C)[C@]12Oc1c(Cl)c(OC)cc(OC)c1C2=O,inactive,–
C#C[C@]1(O)CC[C@H]2[C@@H]3CCc4cc(O)ccc4[C@H]3CC[C@@]21C,–,2.9% [at 42.5 µM] (inactive)
Cc1c(N(C)CS(=O)(=O)O)c(=O)n(-c2ccccc2)n1C,inactive,–
CCN(CC)CCOC(=O)c1ccc(N)cc1,inactive,–
C=CCOC(=O)CC(C)C,inactive,–
CC(=O)CCC(C)C,inactive,–
C[C@]12C[C@H](O)[C@H]3[C@@H](CCC4=CC(=O)CC[C@@]43C)[C@@H]1CC[C@@H]2C(=O)CO,inactive,–
COC(=O)c1ccc(C=O)cc1,inactive,–
NC(=O)NO,inactive,–
COC(=O)c1ccc(O)cc1,inactive,–
CC(=O)Oc1ccccc1C(=O)O,inactive,–
COc1cc(C=O)ccc1O,inactive,–

# Source: PubChem BioAssay (Tox21)
